# p53 reactivator = mutant p53 re-activation in reporter cells; H1299 p53-A138V BP100-luciferase reporter, luminescence, 24 h; 320,000 tested, 0.063% active; Potency, µM (series often up to 92.2 µM), inactives show top-dose activity change, positive = activation, usual class: activators; further: % of control where 0% means no effect; nearly all actives have a fitted effect of over 45% in size
#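 p53-null H1299 cells stably carrying temperature-sensitive p53-A138V and a BP100-luciferase reporter were pinned with compounds (4-point, 1:5 series) and held 24 hrs at 37 deg C. Luminescence was read 10 min after detection reagent.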
# ELG1 genotoxic = genotoxicity induction in ELG1-luciferase HEK293T cells; 330,000 tested, 1.3% active; HEK293T ELG1-luciferase reporter, luminescence, 16 h; Potency, µM (highest dose often 46 µM), without a hit: top-dose activity change, positive = activation, usual class: activators; AID 504466; further: % of control where 0% means no effect; nearly all actives have a fitted effect of over 60% in size
#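 After overnight (16 hr) compound treatment at 37 °C, ELG1-luciferase HEK293T cells were lysed with ONE-Glo; luminescence quantified 30 min later at room temperature.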
# Rab9 prom act = activators of Rab9 promoter. Huh7 Rab9 promoter-luciferase reporter, luminescence, 24 h. Potency, µM (highest dose often 9.22 µM), for inactives: at the top dose activation, negative = inhibition, usual class: activators. 320,000 tested, 2.8% active. AID 485297; further: % of control where 0% means no effect; nearly all actives have a fitted effect of over 60% in size
#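 Huh7 reporter line, Rab9 promoter upstream of luciferase. Compound exposure 24 h at 37 °C in reduced-serum medium with 10% FBS. Read-out: luminescence.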
# SMN2 splice up = increases expression of the SMN2 splice variant | 210,000 tested, 2.8% active | Potency, µM (titrated, usually from 46.1 µM), for the others: at the highest dose activity change, positive = activation, actives largely listed as activators | AID 1458 | HEK293 SMN2-luciferase splicing reporter, luminescence, 30-36 h; further: % of control where 0% means no effect; nearly all actives have a fitted effect of over 55% in size
#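 HEK293 cells carry an SMN2 minigene-luciferase reporter in which exon 7 inclusion puts luciferase in frame. Cells were seeded at 2000 cells/well, attached for 10-12 hours, then exposed to compounds for 30-36 hours at 37C before ONE-Glo luminescence.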
# FLuc counter = counter-screen for miR-21 project: firefly luciferase inhibitors or activators; P08659; purified FLuc, Km substrates, luminescence inhibition; Potency, µM (titrated, usually from 57.5 µM), for the others: at the top dose activity change, negative = inhibition, actives largely listed as inhibitors; 360,000 tested, 6.9% active; AID 588342;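 further: plate controls were vehicle for no effect and reference inhibitor for full effect; nearly all actives have a fitted effect of over 55% in size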
# Target sequence (P08659 whole entry, looked up): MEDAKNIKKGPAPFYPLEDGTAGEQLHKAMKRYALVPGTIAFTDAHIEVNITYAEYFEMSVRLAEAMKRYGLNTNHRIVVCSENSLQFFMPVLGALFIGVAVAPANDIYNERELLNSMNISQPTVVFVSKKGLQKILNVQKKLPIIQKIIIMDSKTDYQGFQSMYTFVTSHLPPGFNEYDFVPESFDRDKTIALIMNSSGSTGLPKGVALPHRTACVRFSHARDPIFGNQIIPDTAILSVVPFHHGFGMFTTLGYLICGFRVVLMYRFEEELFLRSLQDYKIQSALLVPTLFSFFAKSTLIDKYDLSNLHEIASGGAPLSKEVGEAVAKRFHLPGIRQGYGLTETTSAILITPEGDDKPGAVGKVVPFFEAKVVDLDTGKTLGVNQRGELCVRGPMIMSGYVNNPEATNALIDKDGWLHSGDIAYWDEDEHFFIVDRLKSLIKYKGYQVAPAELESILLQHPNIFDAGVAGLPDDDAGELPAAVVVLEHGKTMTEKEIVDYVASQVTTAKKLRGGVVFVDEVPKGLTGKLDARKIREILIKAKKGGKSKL
#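 Purified P. pyralis luciferase (10nM final) with 10uM D-luciferin and 10uM ATP (Km levels) in 50mM Tris acetate pH 7.5, 10mM Mg acetate, 0.01% Tween-20, 0.05% BSA; qHTS 6-point titration, ~60 µM downward; luminescence read.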
# NPC1 promoter act = activates the NPC1 promoter; Potency, µM (series often up to 9.22 µM), for inactives: at the highest dose activation, usual class: activators; 320,000 tested, 2.4% active; Huh7 NPC1 promoter luciferase reporter, 24 h; AID 485313; further: % of control where 0% means no effect; nearly all actives have a fitted effect of over 60% in size
#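 Huh7 reporter cells (NPC1 promoter driving luciferase) are dosed with compound for 24 h at 37 °C, 5% CO2; luciferase detection reagent is then added and luminescence measured after 10 min at ambient temperature.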
# * = called active by the depositor; ? = inconclusive; . = not tested or not shown; [ ] = remark or other dose. Most compounds without a hit are left out; they make up all but 7.4% or so of the library. The call rests on the fitted dose curve; in most records, active means well fitted curve in the direction sought with a large enough effect; inconclusive means small, poorly fitted or top-dose-only effect, or another doubt; inactive means no such curve, though single readings can be large; an effect the other way counts as inactive or inconclusive. Potency means the concentration at half of the fitted maximal effect.
SMILES,p53 reactivator,ELG1 genotoxic,Rab9 prom act,SMN2 splice up,FLuc counter,NPC1 promoter act
COc1cccc2cc(C(=O)NCc3ccccc3)c(=N)oc12,2%,14%,3%,.,11µM*,-4%
CCC(=O)Nc1cccc(NC(=S)NC(=O)c2cccs2)c1,?,?,?,28µM*,6µM*,?
Cc1ccc(-c2noc(CSc3nc(N)cc(N)n3)n2)cc1,13%,13%,2.2µM*,?,15µM*,2.8µM*
CC1CCC/C(=C(\C#N)c2nc(-c3cc4ccccc4oc3=O)cs2)C1 (centres undefined),?,?,1.8µM*,-12%,1.7µM*,2.5µM*
O=c1cc(-c2ccc(C(F)(F)F)cc2)oc2ccccc12,12%,0%,.,.,.,.
Cc1cccc(OCC(=O)O/N=C(\N)c2ccc(Br)cc2)c1,5%,-1%,2%,.,-7%,-5%
O=C(OCC1CCCO1)c1ccc2c(c1)N(Cc1c(F)cccc1Cl)C(=O)c1ccccc1S2(=O)=O (centres undefined),.,.,.,.,-7%,.
c1ccc(-c2ccc(-c3ccccn3)nn2)nc1,9%,10%,0.32µM*,7.1µM*,1.3µM*,0.32µM*
O=C(O)C1C2C=CC(C2)C1C(=O)Nc1cccc(C(F)(F)F)c1 (centres undefined),?,1%,0%,.,-2%,-9%
CCOc1ccccc1NC(=O)c1cnc(N2CCOCC2)c2ccccc12,.,.,.,.,2%,.
Cc1ccc(-c2nc(N=Nc3ccc(O)cc3)n[nH]2)cc1,?,2%,-9%,25µM*,8.5µM*,5%
CC(=C\c1ccccc1)/C=C1/SC(=S)N(CCC(=O)Nc2ccccn2)C1=O,0%,4%,0%,.,-16%,-1%
O=C(O/N=C1/CCSc2ccccc21)c1ccc(F)cc1,10%,0%,-1%,-21%,0.34µM*,7%
Cc1ccc(-c2cc(C(=O)Nc3cc(C)on3)c3ccccc3n2)c(C)c1,2%,0%,7%,-12%,?,1%
COc1ccccc1CN1CCC2(CC1)CCN(C(=O)c1cccc(F)c1)CC2,.,.,.,-4%,.,.
O=C(N/N=C/c1ccncc1)c1ccccn1,12%,?,?,.,?,?
Cc1cc(NC(=O)n2ncc3c(C)cccc32)ccc1Br,.,.,.,.,-2%,.
Cc1ccc[n+](CC(=O)Nc2c(Cl)cc(Cl)cc2Cl)c1,2%,11%,24%,.,19µM*,11%
Cc1occc1C(=O)n1cnc2ccccc21,-18%,0%,-3%,?,-2%,0%
CCOc1ccc(NC(=O)c2[nH]c(C)c(C(C)=O)c2C)cc1,29%,?,?,.,15µM*,?
CC(=O)Oc1ccc(C(=O)Nc2ccccc2C(=O)Nc2cccc(C(=O)O)c2)cc1,-3%,12%,1%,.,4.3µM*,0%
C/C=C/C(=O)OCC(=O)Nc1nc2ccc(C)cc2s1,?,?,?,17%,21µM*,24%
NC(=O)C1CCN(c2nc(-c3ccc4c(c3)OCO4)cs2)CC1,.,.,.,.,19µM*,.
CC1(C)Cc2nc3sc4c(=O)n(CC(=O)NCc5ccco5)cnc4c3cc2CO1,23%,?,25%,13%,?,-6%
CCOc1ccc2nc(N3CCC(C(=O)N4CCN(C5CCCCC5)CC4)CC3)sc2c1,?,4%,2%,-16%,-19%,11%
SMILES,p53 reactivator,ELG1 genotoxic,Rab9 prom act,SMN2 splice up,FLuc counter,NPC1 promoter act
CCCCN(CC)C(=O)Cc1ccc(Br)cc1,5%,-1%,-6%,-20%,6%,-1%
c1ccc(Nc2nc(-c3ccccc3)ns2)cc1,?,1.8µM*,1.3µM*,.,2.1µM*,1.8µM*
CCC(=O)Nc1nnc(SCC(=O)Nc2ccc3c(c2)OCCO3)s1,-25%,3%,.,.,-18%,-1%
Cc1ccc(CNC(=O)CSCc2nc(-c3ccc(Cl)cc3)oc2C)cc1,.,.,.,-9%,-19%,.
Oc1ccc(N=Nc2ccc3c(c2)OCCO3)c2ncccc12,15%,?,-27%,.,5.4µM*,-23%
COc1ccccc1C(=O)NCC(=O)N/N=C/c1ccncc1,19%,4%,-10%,-8%,-3%,-6%
Cc1ccc(/C=C2/SC(=O)NC2=S)o1,-4%,0%,-1%,-4%,27µM*,-2%
O=C(COC(=O)c1cnccn1)c1ccc(Br)cc1,5%,14%,0%,-12%,15µM*,2%
O=S(=O)(Cc1nc2ccccc2s1)c1ccccc1,?,4.6µM*,3.2µM*,14µM*,12µM*,2µM*
Cc1snc(SCc2ccc(Cl)cc2)c1C#N,4%,4%,1%,.,-15%,-5%
Cc1cccnc1NC(=O)c1ccc([N+](=O)[O-])o1,11µM*,-4%,19%,.,-2%,0%
CN(C)/C=N/c1ncc(C(=O)c2ccccc2)s1,17%,9.2µM*,3.2µM*,14µM*,15µM*,2.8µM*
